The nature of assay [1]: viability loss with induced miR-34 in A549 – imaging, A549 dox-inducible miR-34, nuclei and caspase counts, primary screen (AID 1347080). Note: test concentration not given here. As to conditions: A549 miR-34 inducible, Hoechst nuclei count, 48 h.
A short description of assay [2]: MELAS cybrid and Rieske KO viability enhancers – cell-based, MELAS cybrids, Rieske KO mouse fibroblasts, CellTiter-Glo, primary screen (AID 1508586;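 active = mean z-score across replicates of 1.96 or higher in either the MELAS or the Rieske mutant cell line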;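 note: test concentration not given here; z relative to plate mean and SD of compound and empty wells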). To be noted: low glucose. On the technique in general: ATP-based viability assays read luminescence as a measure of living cells.
Assay [3] can be described thus: galactose survival enhancers in mitochondrial complex I cybrids – cell-based, galactose medium, ATP luminescence, primary screen (AID 1645843;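 active = z-score of at least 1.8 in each of two replicates, scored against plate mean and spread of sample wells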;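 note: positive z means more ATP and so rescue of galactose-driven cybrid death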). As to conditions: complex I mutant cybrid cells, 72 h, stronger effect = higher value.
[4] abbreviates: stronger effect = lower value, cell number ratio, induced over uninduced.
The mark [5] stands for this setting: measured here: relative caspase fold change +Dox/-Dox.
[6] abbreviates: measured here: total cells with miR-34 induction, stronger effect = lower value.
The mark [7] stands for this setting: measured here: total cells without miR-34 induction.
The mark [8] stands for this setting: MELAS cybrid survival, CellTiter-Glo 48 h, stronger effect = higher value.
Where [9] appears, read: Rieske KO mouse fibroblast survival, CellTiter-Glo 72 h.

Where “and” joins values, the source holds several entries; their conditions need not be identical. Identical values can stand only once. Calls of active or inactive are those of the source.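 Rule for the calls, unless noted: active = compounds whose cell count with miR-34 switched on is under 0.7 times the count with it off; inactive = the rest.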

On to `COc1ccc(CSc2nnc(-c3ccc4c(c3)OCO4)o2)cc1F`, for which the figures for the fold change in assay [1] (setting [4]) and in assay [1] (setting [5]) were 0.89 (inactive) and 0.327, respectively. In addition, the cell count is 8570 in assay [1] (setting [6]) and 9630 in assay [1] (setting [7]). Moreover, the figures for the z-score in assay [2] (setting [8]), in assay [2] (setting [9]) and in assay [3] were 0.835 (inactive), -0.403 and 1.06 (inactive), respectively.
On to `O=C(Nc1n[nH]c(-c2ccccc2)n1)N1CCN(c2ccc(F)cc2)CC1`, for which the fold change is 0.826 (inactive) in assay [1] (setting [4]) and 1.21 in assay [1] (setting [5]). Moreover, the cell count in assay [1] (setting [6]) was found to be 6770; in assay [1] (setting [7]), 8190. For the same molecule, the z-score in assay [2] (setting [8]) was -0.373; in assay [2] (setting [9]), 4.03; in assay [3] it was 0.11 (inactive).
With `CC(C)n1cc(-c2cc(C(=O)N(C)Cc3cccnc3)c3cc(F)ccc3n2)cn1`, the results for the fold change in assay [1] (setting [4]) and in assay [1] (setting [5]) were 0.861 (inactive) and 1.63, respectively. Moreover, the cell count worked out at 9060 in assay [1] (setting [6]) and 10500 in assay [1] (setting [7]). The results for the z-score in assay [2] (setting [8]), in assay [2] (setting [9]) and in assay [3] were -0.238 (inactive), 0.816 and -0.535 (inactive), respectively.
With `O=C(Nc1cccc(-c2nn[nH]n2)c1)c1cccc(F)c1`, the figures for the fold change in assay [1] (setting [4]) and in assay [1] (setting [5]) were 0.949 (inactive) and 0.795, respectively. In addition, the cell count in assay [1] (setting [6]) turned out to be 8970; in assay [1] (setting [7]), 9450. The figures for the z-score in assay [2] (setting [8]), in assay [2] (setting [9]) and in assay [3] were 1.21 (inactive), -0.523 and 0.385 (inactive), respectively.
Turning to `O=C(O)CSc1nnc(-c2ccc([N+](=O)[O-])o2)o1`, the fold change in assay [1] (setting [4]) was 0.911 (inactive); in assay [1] (setting [5]), 0.48. Further, the cell count amounted to 8530 in assay [1] (setting [6]) and 9370 in assay [1] (setting [7]). The z-score in assay [2] (setting [8]) was -1.16 (inactive); in assay [2] (setting [9]), 0.209; in assay [3] it was 0.17 (inactive).
Consider `O=C(O)CNC(=O)NC1CCCCC1`, for which the fold change in assay [1] (setting [4]) is 0.908 (inactive); in assay [1] (setting [5]), 0.307. The results for the cell count in assay [1] (setting [6]) and in assay [1] (setting [7]) were 9060 and 9970, respectively. Besides, the z-score was 0.384 (inactive) in assay [2] (setting [8]), -0.24 in assay [2] (setting [9]) and 0.34 (inactive) in assay [3].
Regarding `COc1ccccc1C(=O)N1CCC(n2cc(-c3ccccn3)nn2)CC1`, the figures for the fold change in assay [1] (setting [4]) and in assay [1] (setting [5]) were 0.917 (inactive) and 1.29, respectively. For the same molecule, the cell count in assay [1] (setting [6]) stood at 8760; in assay [1] (setting [7]) it was 9560. The figures for the z-score in assay [2] (setting [8]), in assay [2] (setting [9]) and in assay [3] were 0.129 (inactive), -0.319 and -0.23 (inactive), respectively.
In the case of `Cc1ccc(NC(=O)NCCSCc2ccc(CN(C)C)o2)cc1Cl`, the fold change in assay [1] (setting [4]) was 0.882 (inactive); in assay [1] (setting [5]), 0.585. The cell count in assay [1] (setting [6]) was 6630; in assay [1] (setting [7]) it was 7520. Further, the figures for the z-score in assay [2] (setting [8]), in assay [2] (setting [9]) and in assay [3] were 0.133 (inactive), -0.401 and -1.04 (inactive), respectively.
On to `O=C(O)c1ccc(-c2ccccc2Cl)o1`, for which the fold change is 0.867 (inactive) in assay [1] (setting [4]) and 0.416 in assay [1] (setting [5]). The cell count in assay [1] (setting [6]) came to 7840; in assay [1] (setting [7]), 9050. Moreover, the z-score was -0.894 (inactive) in assay [2] (setting [8]), 0.4 in assay [2] (setting [9]) and 0.53 (inactive) in assay [3].
As to `CNc1ccnc(-c2cnn(CC(=O)Nc3cc(C)nn3C)c2)n1`, the fold change in assay [1] (setting [4]) is 0.867 (inactive); in assay [1] (setting [5]) it was 1.09. The values for the cell count in assay [1] (setting [6]) and in assay [1] (setting [7]) were 8660 and 9980, respectively. Besides, the values for the z-score in assay [2] (setting [8]), in assay [2] (setting [9]) and in assay [3] were -0.389 (inactive), -1.16 and -0.515 (inactive), respectively.
In the case of `NC(N)=NC(N)=Nc1cc(C(F)(F)F)ccc1Cl`, the figures for the fold change in assay [1] (setting [4]) and in assay [1] (setting [5]) were 0.901 (inactive) and 0.694, respectively. Further, the cell count in assay [1] (setting [6]) turned out to be 7310; in assay [1] (setting [7]) it was 8110. For the same molecule, the z-score was 0.898 (inactive) in assay [2] (setting [8]), -0.189 in assay [2] (setting [9]) and -1.95 (inactive) in assay [3].
As to `O=C(NN=Cc1cc(Br)c(O)c(Br)c1O)c1cccc(Br)c1`, the fold change is 0.911 (inactive) in assay [1] (setting [4]) and 0.461 in assay [1] (setting [5]). Besides, the cell count in assay [1] (setting [6]) was determined as 2930; in assay [1] (setting [7]), 3220. For the same molecule, the z-score is 1.44 (inactive) in assay [2] (setting [8]), 0.907 in assay [2] (setting [9]) and -2.57 (inactive) in assay [3].
With `O=C(O)Cc1c[nH]c2ccccc12`, the figures for the fold change in assay [1] (setting [4]) and in assay [1] (setting [5]) were 0.913 (inactive) and 0.9, respectively. The cell count in assay [1] (setting [6]) came to 8300; in assay [1] (setting [7]) it was 9090. The z-score is -0.643 (inactive) in assay [2] (setting [8]), -0.265 in assay [2] (setting [9]) and 0.49 (inactive) in assay [3].
Consider `COc1cc(Cn2cnc3nccnc3c2=O)cc(OC)c1`, for which the fold change was 0.919 (inactive) in assay [1] (setting [4]) and 2.53 in assay [1] (setting [5]). Moreover, the values for the cell count in assay [1] (setting [6]) and in assay [1] (setting [7]) were 9000 and 9790, respectively. Also, the z-score in assay [2] (setting [8]) was -0.417 (inactive); in assay [2] (setting [9]), -0.582; in assay [3], -0.515 (inactive).
Consider `CN(Cc1nc2ccc(Cl)cc2[nH]1)C(=O)c1n[nH]c2ccccc12`, for which the fold change in assay [1] (setting [4]) is 0.846 (inactive); in assay [1] (setting [5]), 1.41. The cell count in assay [1] (setting [6]) is 6230; in assay [1] (setting [7]), 7360. Moreover, the z-score in assay [2] (setting [8]) was -0.529 (inactive); in assay [2] (setting [9]), 0.953; in assay [3], 1.46 (inactive).
With `CCOc1cc(CC(=O)NC(CC(C)C)c2ccccc2N2CCCCC2)ccc1C(=O)O` (stereo not drawn), the fold change is 0.993 (inactive) and 0.919 (inactive) in assay [1] (setting [4]); 2 and 0.721 in assay [1] (setting [5]). The cell count in assay [1] (setting [6]) was 8780 and 7660; in assay [1] (setting [7]), 8840 and 8340. For the same molecule, the results for the z-score in assay [2] (setting [8]), in assay [2] (setting [9]) and in assay [3] were -0.382 (inactive), 0.561 and 1.65 (inactive), respectively.
For `CSc1ccccc1C(=O)N1CCc2[nH]nc(COc3ccccc3)c2C1`, the fold change is 0.941 (inactive) in assay [1] (setting [4]) and 0.435 in assay [1] (setting [5]). Besides, the cell count in assay [1] (setting [6]) was found to be 8390; in assay [1] (setting [7]), 8920. The results for the z-score in assay [2] (setting [8]), in assay [2] (setting [9]) and in assay [3] were -0.515 (inactive), 0.374 and 1.12 (inactive), respectively.
As to `COc1ccc(CC(C)NCC(O)c2ccc(O)c(NC=O)c2)cc1` (stereo not drawn), the fold change in assay [1] (setting [4]) was 0.94 (inactive) and 0.989 (inactive); in assay [1] (setting [5]), 1.58 and 0.394. Also, the cell count in assay [1] (setting [6]) was 10500 and 8090; in assay [1] (setting [7]), 11200 and 8180. The z-score in assay [2] (setting [8]) is 0.143 (inactive); in assay [2] (setting [9]), -0.0828; in assay [3], -0.17 (inactive).
Consider `COc1cccc2ccc(-c3nnc4ccccn34)nc12`, for which the fold change in assay [1] (setting [4]) was 0.871 (inactive); in assay [1] (setting [5]), 1.83. For the same molecule, the cell count is 7320 in assay [1] (setting [6]) and 8400 in assay [1] (setting [7]). Further, the z-score was -0.646 (inactive) in assay [2] (setting [8]), 0.957 in assay [2] (setting [9]) and -0.595 (inactive) in assay [3].
`COc1cc(N=C(N)N=C(N)N)cc(OC)c1`: the fold change in assay [1] (setting [4]) was 0.901 (inactive); in assay [1] (setting [5]), 0.269. In addition, the cell count in assay [1] (setting [6]) was 8210; in assay [1] (setting [7]), 9120. Besides, the values for the z-score in assay [2] (setting [8]), in assay [2] (setting [9]) and in assay [3] were 0.825 (inactive), -0.341 and 0.61 (inactive), respectively.
As to `Cc1nsc(NC(=O)N2CCCCC2c2nc(C(C)C)no2)n1` (stereo not drawn), the fold change was 0.906 (inactive) in assay [1] (setting [4]) and 1.98 in assay [1] (setting [5]). Besides, the cell count in assay [1] (setting [6]) worked out at 9100; in assay [1] (setting [7]), 10000. Further, the z-score is -0.274 (inactive) in assay [2] (setting [8]), -0.381 in assay [2] (setting [9]) and -0.525 (inactive) in assay [3].
As to `Cc1ccc(NS(=O)(=O)c2ccccc2)c(C(=O)O)c1`, the fold change in assay [1] (setting [4]) was 0.888 (inactive); in assay [1] (setting [5]) it was 0.521. Also, the results for the cell count in assay [1] (setting [6]) and in assay [1] (setting [7]) were 8960 and 10100, respectively. Moreover, the results for the z-score in assay [2] (setting [8]), in assay [2] (setting [9]) and in assay [3] were 0.391 (inactive), -0.208 and 0.425 (inactive), respectively.
Take `Cc1cnc(CN(C)C(=O)c2n[nH]c3ccccc23)[nH]1`: the values for the fold change in assay [1] (setting [4]) and in assay [1] (setting [5]) were 0.891 (inactive) and 1.39, respectively. Moreover, the cell count worked out at 8830 in assay [1] (setting [6]) and 9910 in assay [1] (setting [7]). Further, the z-score in assay [2] (setting [8]) is 0.305 (inactive); in assay [2] (setting [9]) it was -0.304; in assay [3] it was -0.445 (inactive).
`O=S(=O)(Nc1cc(-c2cccs2)nn1-c1ccc(F)cc1)c1cccc(F)c1`: the fold change in assay [1] (setting [4]) was 0.903 (inactive); in assay [1] (setting [5]), 0.956. Also, the cell count worked out at 7390 in assay [1] (setting [6]) and 8190 in assay [1] (setting [7]). The z-score in assay [2] (setting [8]) was 0.0617 (inactive); in assay [2] (setting [9]), 0.524; in assay [3], -1.46 (inactive).

The record behind these values is PubChem BioAssay.
